A short description of test [1]: qHTS assay to identify small molecule agonists of the vitamin D receptor (VDR) signaling pathway - cell viability counter screen (AID 743224). Further: series mostly up to about 63 µM; nearly all actives have a fitted effect of over 50% in size. The gist of the method:
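VDR-bla cells, 4 h after plating, exposed to compounds for 16 h at 37C; viability then read in the same wells as CellTiter-Glo luminescence after 30 min at room temperature, following the bla FRET read.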

Test [2] is described as follows: qHTS assay to identify small molecule antagonists of the vitamin D receptor (VDR) signaling pathway - cell viability counter screen (AID 743225). Further: nearly all actives have a fitted effect of over 50% in size. The gist of the method:
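Same-well multiplex: following 16 h treatment of HEK 293T cells carrying a UAS-driven beta-lactamase reporter with compound and agonist (3 nM final), and a 2 h FRET substrate step, CellTiter-Glo was added and luminescence read after 30 min.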

Test [3] in a line: qHTS assay to identify small molecule agonists of the NFkB signaling pathway (AID 1159509; active means well fitted curve in the direction sought with a large enough effect in the signal ratio in the repeat runs, not every such curve was filed as active; the % refers to the signal ratio; further: series mostly up to about 61 µM). Put shortly: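 ME-180 NFkB-bla, 2,000 cells/well, overnight plating; cpd pinned in DMSO, 5 h 37 C; B/G FRET substrate 1.5 h RT; ex 405, em 460/530 nm.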
Test [4] can be described thus: qHTS assay to identify small molecule agonists of the NFkB signaling pathway - cell viability counter screen (AID 1159515; calls by dose curve; further: series mostly up to about 61 µM; nearly all actives have a fitted effect of over 55% in size). Put shortly:
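NFkB-bla ME-180 cells, 2,000/well, plated overnight at 37 C; compound added for 5 hr at 37 C. Viability read in the same wells as the bla reporter, by CellTiter-Glo luminescence after 30 min at room temperature.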

Test [5] in a line: qHTS assay to identify small molecule agonists of the endoplasmic reticulum stress response signaling pathway (AID 1159516; active means well fitted activation curve with a large enough effect in the signal ratio in the repeat runs, not every such curve was filed as active; the % refers to the signal ratio). The gist of the method: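 CellSensor ESRE-bla HeLa cells, 1,500 per well, plated overnight, then exposed to compounds for 5 hr at 37 C. Beta-lactamase reporter read with LiveBLAzer B/G FRET substrate after 2 hr at room temperature, 405 nm excitation, 460 and 530 nm emission.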

Test [6] in a line: qHTS assay to identify small molecule agonists of the endoplasmic reticulum stress response signaling pathway - cell viability counter screen (AID 1159517; calls by dose curve;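 further: HeLa cells carrying an ER stress response element beta-lactamase reporter; series mostly up to about 61 µM; nearly all actives have a fitted effect of over 50% in size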). Put shortly:
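ESRE-bla HeLa cells, 1,500 per well, seeded overnight then treated with compounds for 5 hr at 37 C. After the beta-lactamase read, viability in the same wells is measured by CellTiter-Glo luminescence after 30 min at room temperature.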

Test [7] in a line: qHTS assay to identify small molecule antagonists of the retinoid-related orphan receptor gamma (ROR-gamma) signaling pathway - cell viability counter screen (AID 1159520). Further: nearly all actives have a fitted effect of over 50% in size. Put shortly: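 Tet-on ROR gamma CHO cells were given compounds for 2 hr, then doxycycline hyclate at 1 uM final, and incubated 16 hr at 37 C. Viability was measured as ATP content by CellTiter-Glo luminescence.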

Test [8] addresses Nuclear receptor ROR-gamma (Homo sapiens) (UniProt P51449). The experiment in a line: qHTS assay to identify small molecule antagonists of the retinoid-related orphan receptor gamma (ROR-gamma) signaling pathway (AID 1159521; further: nearly all actives have a fitted effect of over 50% in size; further: potency means the concentration at half of the fitted maximal effect). The gist of the method: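 Inducible-expression reporter assay: doxycycline (1 uM final) switched on RORγ in CHO cells bearing a ROR response element-luciferase construct, with test compounds present from 2 h beforehand. Decreased luminescence after 16 h defined antagonist activity.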

Test [9] can be described thus: qHTS assay to identify small molecule agonists of the AP-1 signaling pathway - cell viability counter screen (AID 1159525; calls by dose curve; further: nearly all actives have a fitted effect of over 55% in size). The gist of the method: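 AP-1-bla ME-180 cells in Opti-MEM with 0.5% dialyzed FBS, compound exposure 5 h at 37 C in 15-point titration. Viability read in the same wells as ATP content by CellTiter-Glo luminescence, normalised to tetra-n-octylammonium bromide and DMSO controls.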

Test [10] is described as follows: qHTS assay to identify small molecule agonists of the AP-1 signaling pathway (AID 1159526; calls by dose curve).
Test [11] addresses Retinoic acid receptor RXR-alpha (Homo sapiens) (UniProt P19793). The experiment in a line: qHTS assay to identify small molecule agonists of the RXR signaling pathway (AID 1159527; calls by dose curve; further: nearly all actives have a fitted effect of over 35% in size; further: potency means the concentration at half of the fitted maximal effect). The gist of the method: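 Compounds in DMSO were added to RXR-alpha-UAS-bla HEK 293T cells kept in 2% charcoal-stripped serum, and incubated 16 hr at 37 C with 5% CO2. Reporter signal came from a 2 hr B/G FRET substrate step.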

The nature of test [12]: qHTS assay to identify small molecule agonists of the RXR signaling pathway - cell viability counter screen (AID 1159529). Put shortly: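 Counter screen: CellTiter-Glo luminescence. Cells: RXR-alpha-UAS-bla HEK 293T. Medium: 2% charcoal-stripped FBS. Treatment: 16 h, 37 C. Reagent incubation: 30 min, RT.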
Test [13] can be described thus: qHTS assay to identify small molecule antagonists of the retinoid acid receptor (RAR) signaling pathway - cell viability counter screen (AID 1159551). Further: nearly all actives have a fitted effect of over 35% in size. The gist of the method:
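C3RL4 RARE-luciferase cells, 1,000/well, incubated overnight, then dosed with compound plus 1 uM retinol (final). After 6 hr at 37 C, viability read by CellTiter-Glo ATP luminescence following 30 min at room temperature.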

The nature of test [14]: qHTS assay to identify small molecule antagonists of the retinoic acid receptor (RAR) signaling pathway (AID 1159552; further: nearly all actives have a fitted effect of over 50% in size). The gist of the method: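 Antagonism of retinol-induced RARE reporter activity was measured in C3RL4 cells. Exposure to compounds and 1 uM final retinol lasted 6 hr at 37 C, with luminescence as endpoint.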
Test [15] can be described thus: qHTS assay to identify small molecule agonists of the retinoic acid receptor (RAR) signaling pathway (AID 1159553). Put shortly:
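C3RL4 RARE-luciferase cells were seeded at 1,000/well and grown overnight at 37 C, then exposed to compounds for 6 hr at 37 C, 5% CO2. Luciferase reagent was added and luminescence was read after 30 min at room temperature.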

Test [16] in a line: qHTS assay to identify small molecule antagonists of the estrogen related receptor (ERR) signaling pathway - cell viability counter screen (AID 1224818). Further: series mostly up to about 46 µM. The gist of the method: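 ERR cells, 2,000 per well, compound added after 6 h and incubated 17.5 h at 37 C. Viability read by CellTiter-Fluor fluorescence after a further 30 min at 37 C.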
The nature of test [17]: qHTS assay to identify small molecule antagonists of the estrogen related receptor (ERR) signaling pathway (AID 1224819). Put shortly:
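ERR reporter cell line (NTP) plated at 2,000 cells/well, settled 6 h at 37C/5% CO2, then exposed to LOPAC compounds for 18 h at 37C. One-Glo luciferase luminescence read after 30 min at room temperature.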

A short description of test [18]: qHTS assay to identify small molecule agonists of the estrogen related receptor (ERR) signaling pathway (AID 1224820). Put shortly: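 Cells: ERR line from NTP, 2,000/well. Pre-incubation 6 h, 37 C/5% CO2. Compound (DMSO) pin transfer, 18 h 37 C. One-Glo, 30 min RT, luminescence.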
In test [19] the test system is estrogen-related receptor alpha (ERRalpha) with PGC-1alpha coactivator, human. The experiment in a line: qHTS assay to identify small molecule antagonists of the estrogen related receptor signaling pathway with the pleiotropic PPARgamma coactivator (PGC) (AID 1224821; calls by dose curve). Put shortly:
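Luminescent read-out (One-Glo, 30 min at room temperature) following 18 h treatment of PGC/ERR cells at 37 C with compounds delivered in DMSO. Cells had settled 6 h at 37 C/5% CO2 before dosing.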

A short description of test [20]: qHTS assay to identify small molecule antagonists of the estrogen related receptor signaling pathway with the pleiotropic PPARgamma coactivator (PGC) cell viability counter screen (AID 1224822; further: series mostly up to about 46 µM). The gist of the method: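 PGC/ERR cells rested 6 h, then compound-treated 17.5 h at 37 C. CellTiter-Fluor added for 30 min at 37 C, viability measured by fluorescence intensity.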

Structures are written as SMILES. Inconclusive results are not listed. A structure can be active in one record and inactive in another. Calls of active or inactive are those of the source. Unless noted, the call rests on the fitted dose curve; in most records, active means well fitted curve in the direction sought with a large enough effect in the repeat runs; inconclusive means weak or mixed curves; inactive means no such curve, though single readings can be large; an effect the other way counts as inactive or inconclusive.

Chain of Retinoic acid receptor RXR-alpha (Homo sapiens) (P19793 whole entry, looked up): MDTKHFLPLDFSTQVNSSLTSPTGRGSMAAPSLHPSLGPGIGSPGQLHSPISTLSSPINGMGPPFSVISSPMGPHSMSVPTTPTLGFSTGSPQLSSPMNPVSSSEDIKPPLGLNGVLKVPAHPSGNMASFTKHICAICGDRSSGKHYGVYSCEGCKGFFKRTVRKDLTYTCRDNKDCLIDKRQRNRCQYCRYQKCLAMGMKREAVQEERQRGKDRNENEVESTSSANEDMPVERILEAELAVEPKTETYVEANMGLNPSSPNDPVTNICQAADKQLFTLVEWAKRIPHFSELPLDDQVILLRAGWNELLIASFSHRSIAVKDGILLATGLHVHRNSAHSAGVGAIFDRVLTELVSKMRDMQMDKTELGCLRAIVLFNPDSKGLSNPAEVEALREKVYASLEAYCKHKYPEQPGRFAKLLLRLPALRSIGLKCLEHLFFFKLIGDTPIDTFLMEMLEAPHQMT

Regarding `Nc1ncc([N+](=O)[O-])s1`, the Potency result in test [1], in test [8], in [10], in [11], in [14] and in test [15] was “inactive” in each case. The molecule was called inactive in test [2], in test [3], in test [4], in test [5], in [6] and in test [7]. Further, the molecule was called inactive in [9], in test [12] and in [13].
For the molecule `CCOc1ccc(N)cc1`, the Potency entry in test [1], in test [8], in test [10], in test [14] and in test [15] was “inactive” throughout. The molecule was called inactive in test [2], in [3], in test [4], in test [5], in test [6] and in test [7]. The molecule was classed as inactive in test [9], in test [12] and in test [13]. Besides, the Potency in test [11] was 11 µM (active) and inactive.
As to `C=C(C)C(=O)OCC(CC)CCCC` (stereo unspecified), the Potency result in [1], in test [10], in test [11] and in test [15] was “inactive” each time. Further, the outcome in test [2], in test [3], in [4], in [5], in [6] and in test [7] was inactive. Besides, the outcome in test [9], in [12] and in test [13] was inactive. For the same molecule, in test [8], the Potency is 49.5 µM (active) and inactive.
As for `CC(=O)C1CCOC1=O` (stereo unspecified), the Potency result in test [1], in test [8], in [10], in test [11], in [14] and in test [15] was “inactive” each time. In addition, the molecule was called inactive in [2], in [3], in test [4], in test [5], in test [6] and in test [7]. Further, the outcome in test [9], in test [12] and in [13] was inactive.
With `CC(C)c1cccc(C(C)C)c1O`, the Potency entry in test [1], in test [8], in [10], in test [11] and in test [15] was “inactive” each time. Also, the result in test [2], in [3], in test [4], in test [5], in test [6] and in test [7] was inactive. Moreover, the molecule was classed as inactive in [9], in test [12], in test [13], in [16], in test [17] and in test [18]. The molecule was called inactive in [19] and in test [20].
Take `COc1nc(NC(C)C)nc(NC(C)C)n1`: the Potency result in test [1], in test [8], in test [10], in [11] and in [15] was “inactive” in each case. The result in test [2], in [3], in test [4], in test [5], in test [6] and in [7] was inactive. The molecule was classed as inactive in test [9], in [12] and in test [13].
In the case of `CN1C(=O)CCS(=O)(=O)C1c1ccc(Cl)cc1` (stereo unspecified), the Potency result in test [1], in test [8], in [10], in test [11] and in test [15] was “inactive” throughout. In addition, the result in test [2], in [3], in test [4], in test [5], in test [6] and in test [7] was inactive. Besides, the result in test [9], in [12], in [13], in test [16] and in test [20] was inactive.
For the molecule `CC(=O)/C=C/c1ccccc1`, the Potency result in [1], in test [8], in test [10] and in [11] was “inactive” throughout. The outcome in test [2], in test [3], in test [4], in [5], in test [6] and in test [7] was inactive. For the same molecule, the call in test [9], in test [12] and in test [13] was inactive.
On to `OC[C@@H](O)[C@H]1O[C@@H]2O[C@H](C(Cl)(Cl)Cl)O[C@@H]2[C@H]1O`, for which the Potency result in test [1], in [8], in [10], in [11], in test [14] and in test [15] was “inactive” each time. Moreover, the outcome in [2], in test [3], in test [4], in [5], in [6] and in [7] was inactive. In addition, the outcome in test [9], in [12] and in test [13] was inactive.

The record behind these values is PubChem BioAssay (Tox21).
